Results as given in PubChem BioAssay (NCI).
This is part of a sample that, as a whole, favours compounds with a hit. Of some 83,000 tested, about 20% had one in any assay.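 A percent growth of 40 corresponds to 60% growth inhibition; 0 means no net growth; -100 means all cells died. Active threshold: below 10.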 Unmarked numbers belong to inactive results. Calls of active or inactive are those of the source.

How the values were obtained:
Experiment in all cases: NCI-60 one-dose screen, 48 h (100 = growth as untreated, 0 = no growth, -100 = all killed)
DU-145 prostate = conditions: 10 µM unless noted
K-562 leukemia = conditions: 10 µM unless noted
MDA-MB-231 breast = conditions: 10 µM unless noted
RXF 393 renal = conditions: 10 µM unless noted
SF-268 CNS = conditions: 10 µM unless noted
SF-295 CNS = conditions: 10 µM unless noted
SF-539 CNS = conditions: 10 µM unless noted
UACC-257 melanoma = conditions: 10 µM unless noted
HCT-15 colon = conditions: 10 µM unless noted
HT29 colon = conditions: 10 µM unless noted
SNB-75 CNS = conditions: 10 µM unless noted
SNB-19 CNS = conditions: 10 µM unless noted
U251 CNS = conditions: 10 µM unless noted
PC-3 prostate = conditions: 10 µM unless noted
SK-MEL-5 melanoma = conditions: 10 µM unless noted
UACC-62 melanoma = conditions: 10 µM unless noted
LOX IMVI melanoma = conditions: 10 µM
SK-MEL-28 melanoma = conditions: 10 µM unless noted
MALME-3M melanoma = conditions: 10 µM unless noted
M14 melanoma = conditions: 10 µM unless noted

Compound	growth (DU-145 prostate)	growth (K-562 leukemia)	growth (MDA-MB-231 breast)	growth (RXF 393 renal)	growth (SF-268 CNS)	growth (SF-295 CNS)	growth (SF-539 CNS)	growth (UACC-257 melanoma)	growth (HCT-15 colon)	growth (HT29 colon)	growth (SNB-75 CNS)	growth (SNB-19 CNS)	growth (U251 CNS)	growth (PC-3 prostate)	growth (SK-MEL-5 melanoma)	growth (UACC-62 melanoma)	growth (LOX IMVI melanoma)	growth (SK-MEL-28 melanoma)	growth (MALME-3M melanoma)	growth (M14 melanoma)
C1=NCCc2ccccc21	111%	107%	99%	104%	95%	100%	96.5%	94.8%	107%	117%	76.4%	109%	92.9%	87.7%	95.3%	114%	100%	110%	–	–
Cc1cc(CC(=O)NCCO)n(CCO)c(=O)c1	110%	–	109%	110%	101%	104%	107%	93%	109%	98.3%	95.3%	103%	97.9%	104%	104%	105%	98.8%	118%	115%	103%
COCC(N)=O	98.4%	91.8%	108%	108%	103%	102%	96%	116%	100%	102%	102%	107%	104%	94.6%	102%	109%	99.7%	121%	–	105%
O=[N+]([O-])c1ccc2[nH]c(=S)n(/C=C(/c3ccc(Cl)cc3Cl)S(=O)(=O)Cc3ccc(Cl)cc3Cl)c2c1	102%	102%	96.2%	109%	97%	97.4%	99.6%	86.5%	101%	98.9%	108%	102%	98.1%	94.7%	101%	101%	98.6%	110%	–	93.6%
CC(=O)NNC(=S)/N=C\C(C(=O)c1ccccc1)=C(/O)c1ccccc1	108%	101%	89.6%	97.7%	99.2%	108%	101%	102%	98.7%	93.8%	86.3%	105%	99.5%	93%	101%	101%	94%	106%	–	103%
CCOC(=N)CC(=O)Nc1cccc(C)c1Cl	107%	122%	89.5%	97.5%	101%	97.2%	99.6%	103%	100%	116%	86%	109%	–	93.6%	94.9%	93.9%	93%	105%	–	94.9%
CC(=O)NCNC(C)=O	118%	112%	118%	108%	110%	–	91.3%	95.4%	101%	111%	92.4%	107%	103%	88.9%	102%	112%	113%	107%	–	111%
COc1cccc(N=CNc2cccc(OC)c2)c1	107%	66%	91.9%	105%	105%	112%	98.3%	106%	85.2%	99.6%	90.8%	103%	95.9%	84.2%	99%	56.4%	–	106%	–	104%
S=CN1CCCCC1	106%	101%	108%	102%	96.7%	96%	97.4%	91.8%	99.9%	108%	93.2%	109%	89.1%	99.3%	104%	106%	99%	103%	–	106%
CCCCNc1ccc(-c2ccc(NCCCC)cc2)cc1	83.1%	46.7%	84.1%	79.7%	70%	57.4%	49.5%	70.7%	50.6%	101%	83%	77.3%	64.2%	71.7%	-40.7% (active)	42.8%	25.9%	71.5%	–	71.7%
CSCC[C@@H]1C(=O)N(C)[C@H](C(C)(C)C)N1C(=O)c1ccccc1	106%	114%	111%	111%	94.8%	108%	107%	100%	113%	116%	85.2%	114%	99.3%	104%	106%	101%	95.4%	107%	–	105%
Nc1ncnc2c1ncn2C1OC(CO)C2OC21 (stereo not given)	113%	104%	112%	103%	104%	106%	110%	98.6%	108%	101%	106%	118%	95.7%	95.8%	101%	100%	99.2%	111%	–	102%
Cc1[nH]n(-c2ccccc2)c(=O)c1C=NC(=S)C(N)=S	106%	101%	98.9%	106%	100%	98.4%	106%	97.7%	99.3%	111%	87.5%	96.8%	100%	85.8%	99.3%	93%	99.7%	110%	–	103%
O=S(Cc1ccccc1)/C(=C/NC(=S)Nc1ccccc1)c1ccccc1 (stereo not given)	104%	106%	108%	116%	99.2%	114%	99.7%	98%	106%	104%	80.2%	110%	100%	–	104%	103%	90.9%	106%	–	98.5%
COc1ccc(-c2csc(NC(=O)Nc3nc(-c4ccc(OC)cc4)cs3)n2)cc1	72.8%	67.5%	92.9%	98.5%	81.9%	87.9%	90%	67.4%	86.5%	104%	99.2%	96.6%	79.5%	67.4%	29.3%	81.3%	83.6%	99%	–	83.6%
CC(C)(C)[Si](C)(C)OCC1OC(n2cnc3c(N)ncnc32)CC1OS(C)(=O)=O (stereo not given)	105%	105%	102%	102%	97.9%	110%	108%	94.7%	115%	108%	97.4%	108%	91.7%	103%	98.5%	90.4%	95.4%	105%	–	104%
NNC(=O)CCCCl	108%	105%	104%	96.6%	102%	102%	106%	105%	104%	112%	95%	121%	98.3%	104%	102%	103%	91.3%	110%	–	100%
C=C1C(=O)C2CCN1CC2	103%	57.3%	125%	89.6%	102%	96.1%	102%	108%	105%	89.8%	89.2%	105%	100%	101%	104%	97.3%	98.9%	95.6%	–	92.3%

Compound	growth (DU-145 prostate)	growth (K-562 leukemia)	growth (MDA-MB-231 breast)	growth (RXF 393 renal)	growth (SF-268 CNS)	growth (SF-295 CNS)	growth (SF-539 CNS)	growth (UACC-257 melanoma)	growth (HCT-15 colon)	growth (HT29 colon)	growth (SNB-75 CNS)	growth (SNB-19 CNS)	growth (U251 CNS)	growth (PC-3 prostate)	growth (SK-MEL-5 melanoma)	growth (UACC-62 melanoma)	growth (LOX IMVI melanoma)	growth (SK-MEL-28 melanoma)	growth (MALME-3M melanoma)	growth (M14 melanoma)
C=CCNC(=S)N/C=C(/C(=O)c1ccccc1)c1ccccc1	109%	102%	107%	111%	98.2%	110%	101%	109%	108%	120%	88.5%	106%	96.7%	99.9%	102%	98.8%	98.1%	104%	–	91.9%
CCCOCc1cn[nH]n1	108%	104%	110%	109%	103%	101%	98.8%	94%	106%	105%	98.1%	115%	96.1%	102%	106%	98.2%	98.6%	109%	–	106%
COc1cc(OC)c(NC(=O)C(Sc2nc(C)cc(C)c2C#N)c2ccccc2)cc1Cl (stereo not given)	102%	105%	106%	73.5%	85.9%	–	83.8%	114%	97.7%	–	27.4%	94.1%	87.3%	102%	102%	94.6%	89.6%	105%	–	97.1%
CC(=O)NNC(=S)N/C=C/c1c(C)ccc([N+](=O)[O-])c1[N+](=O)[O-]	104%	102%	99.3%	105%	96.7%	103%	99.7%	99.6%	96.5%	105%	88.5%	113%	–	97.2%	105%	98.5%	96%	101%	–	89.6%
CC(O)C(F)(F)C(F)(F)C(F)(F)F (stereo not given)	119%	111%	118%	103%	115%	–	96.6%	107%	88.2%	99.9%	103%	112%	103%	110%	101%	115%	107%	108%	–	103%
C=COC(=O)CCOCC(CC)CCCC (stereo not given)	96.5%	92.9%	106%	108%	99.5%	102%	105%	108%	104%	104%	97.2%	104%	102%	–	107%	99.5%	98.8%	113%	–	–
CC(C)N1CC(=O)N2CSCC2C1=O (stereo not given)	107%	104%	120%	104%	106%	105%	97.6%	108%	105%	119%	99.3%	121%	105%	101%	104%	104%	98.9%	111%	–	104%
COc1cccc(C(=O)NNC(=O)c2cccc3ccccc23)c1	117%	98.4%	110%	115%	110%	124%	114%	109%	100%	98.2%	98.7%	110%	102%	106%	107%	128%	98.5%	117%	–	107%
Cc1cccc2ccccc12	114%	–	101%	111%	102%	97.4%	89.8%	101%	92.9%	95.8%	86.8%	103%	102%	95.5%	100%	103%	99.4%	98.2%	103%	97.7%
O=S(=O)(O)c1ccc(O)c(C2CCCCC2)c1	112%	123%	112%	105%	105%	100%	98.2%	99.3%	96.6%	98.6%	77.2%	104%	96.6%	98.5%	101%	109%	105%	110%	–	101%
COc1ccc2c(ccc[n+]2C)c1	126%	–	101%	136%	125%	114%	101%	98.2%	93.5%	93%	78.3%	101%	96.7%	119%	103%	95.5%	105%	111%	110%	108%
c1ccc(Oc2c3ccccc3nc3ccccc23)cc1	8.05% (active)	8.65% (active)	31.2%	25.4%	22.7%	-39.1% (active)	-19.6% (active)	56.7%	14.6%	2.51% (active)	41.5%	91.9%	11.7%	20.1%	13.6%	45.7%	31.3%	61.2%	–	-13.2% (active)
COC1OC(C(COC(C)=O)OC(C)=O)C(OC(C)=O)C(OC(C)=O)C1OC(C)=O (stereo not given)	115%	119%	126%	115%	113%	–	92%	110%	92.5%	105%	97.6%	99.4%	101%	107%	106%	110%	103%	105%	–	106%
CC1CC2C3CCC4=CC(=O)CCC4(C)C3CCC2(C)C1(O)C(=O)CO (stereo not given)	130%	98.4%	108%	122%	121%	124%	107%	114%	106%	97.4%	110%	110%	108%	93.9%	104%	108%	–	109%	–	111%
Cc1ccc2nc(N)nnc2c1	98.4%	108%	127%	–	98.2%	118%	103%	127%	102%	112%	90.5%	102%	111%	96%	108%	105%	100%	110%	–	99.2%
Cc1cc(Cl)cc(Cc2cc(Cl)cc(C)c2O)c1O	30.5%	–	1.11% (active)	56.9%	15%	22.6%	12.7%	8.59% (active)	12.4%	–	19.3%	17.3%	8.37% (active)	-7.63% (active)	6.88% (active)	16.1%	5.44% (active)	22.6%	-7.41% (active)	14.2%
Clc1ccc(C(SCc2ccccc2)SCc2ccccc2)cc1	–	92.7%	99.9%	88%	91%	102%	97.2%	88.2%	97.8%	90.9%	91.3%	105%	88.7%	85.9%	98.8%	82.1%	94.3%	96.3%	75.8%	88.2%
